Fluorescein fluor = compound autofluorescence in fluorescein spectral region | Compound autofluorescence, 480/540 nm, fluorescein-equivalent; hits give high values | max fluorescein-equivalent concentration, M | hit rate 0.91% among 59,000; in the data active means max fluorescein-equivalent concentration above about 10 nM; inconclusive means between about 1.1 nM and that limit
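Spectral profiling of library compounds in the fluorescein window (480 nm excitation, 540 nm emission) after 15 min at room temperature in pH 8.0 Tris (100 mM). Values are dye-equivalent concentrations.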
Resorufin fluor = resorufin region autofluorescence; Compound fluorescence, resorufin region 547/598 nm, buffer; hits give high values; max dye-equivalent concentration, M; hit rate 0.04% among 59,000
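Dye-equivalent concentration values derive from comparing each well's 547/598 nm fluorescence against resorufin standards included on every plate. Incubation was 15 min at room temperature in 100 mM Tris, pH 8.0.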
A488 fluor = A488 region autofluorescence | compound autofluorescence, A488 spectral region, dye equivalency; Compound Type: qHTS ECL - MLSMR | max dye equivalency, M | hit rate 0.1% among 59,000 | AID 591
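Readout is A488 dye-equivalent concentration, calibrated by a per-plate six-point Alexa 488 series. Compounds in 100 mM Tris buffer pH 8.0 were incubated 15 min at room temperature. Plates were imaged using 480 nm excitation/540 nm emission filters.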
A647 autofl = compound autofluorescence in A647 spectral region. 59,000 tested, under 10 active. Compound fluorescence, A647 channel (570/671 nm), Tris buffer. max dye-equivalent concentration, M. AID 592;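 further: values scaled relative to a standard on each plate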
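Tris 100 mM pH 8.0; cpd + A647 stds pin-transferred; 15 min RT; CCD imager, ex 570/em 671. Output = A647-equivalent conc. per cpd conc.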
TexasRed autofl = compound fluoresces in the Texas Red spectral region | Compound fluorescence, Texas Red channel, 547/618 nm; hits give high values | hit rate 0.06% among 59,000 | max dye-equivalent concentration, M; in the data active means max dye-equivalent concentration above about 10 nM; inconclusive means between about 1.1 nM and that limit
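Compound titrations in 100 mM Tris pH 8.0 were incubated 15 min at room temperature and read at 547 nm excitation / 618 nm emission. Texas Red six-point standard curve on each plate converted fluorescence to dye-equivalent concentration.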
Rhodamine fluor = rhodamine region autofluorescence. Rhodamine-region fluorescence, 547/598 nm, Tris buffer; hits give high values. max dye-equivalent concentration, M. hit rate 0.05% among 59,000; in the data active means max dye-equivalent concentration above about 11 nM; inconclusive means between about 1.1 nM and that limit
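qHTS spectral profiling of compounds without any target or enzyme present, in pH 8.0 Tris buffer; plates were read after a 15-minute room-temperature incubation using the rhodamine-region filter set.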
Active calls of the source: *; i = inactive; ? = inconclusive; ! = not confirmed by another sample. Only some compounds are listed: those with a hit (about 0.96% of all), similar ones and a draw of the others. Unless noted, how the calls were made is not given here.

SMILES	Fluorescein fluor	Resorufin fluor	A488 fluor	A647 autofl	TexasRed autofl	Rhodamine fluor
COc1cccc2c1C(=O)c1c(O)c3c(c(O)c1C2=O)C[C@@](O)(C(=O)CO)C[C@@H]3O[C@H]1C[C@H](N)[C@H](O)[C@H](C)O1	2.9e-07M*	7.6e-08M*	1.3e-08M*	4.6e-09	8.3e-08M*	8.7e-08M*
CCC(=O)OCN1C(=O)C=CC1=O	i	i	i	1e-09	i	i
Cc1c(Nc2nc3ccccc3nc2NS(=O)(=O)c2ccccc2)c(=O)n(-c2ccccc2)n1C	i	i	i	1e-09	i	i
CCOC(=O)c1ccc(CC(=O)c2oc3cc(O)ccc3c2C)o1	2.3e-08M*	i	i	4.9e-09	?	i
CCOc1ccc(C2C=C(c3ccc(F)cc3)Nc3ncnn32)cc1 (centres undefined)	?	i	i	4.8e-09	?	i
CN(C)Cc1ccccc1-c1nc(NC2CCNCC2)c2ccccc2n1	i	i	i	1e-09	i	i
Cc1noc(C)c1-c1nc(N(C)C)c2ccccc2n1	i	i	i	1e-09	i	i
CCC1=C/C(=C/N(C)c2ccccc2)C(=O)S1	1.5e-08M*	i	i	5.2e-08	i	i
c1ccc(C(CCN2CC3CCC(CC3)C2)c2ccccc2)cc1	?	i	i	5.6e-08	i	i
CCOC(=O)c1n[nH]c2ccccc12	?	i	i	4e-08	i	i
CC1(C)O[C@H]2[C@@H](O1)[C@@H](On1nnc3ccc(Cl)cc31)O[C@@H]2[C@@H]1COC(C)(C)O1	?	i	i	1.7e-08	?	i
N#CC(C(=O)NC1CC1)c1nc2ccccc2nc1N1CCN(C/C=C/c2ccccc2)CC1 (centres undefined)	1.3e-07M*	i	?	1e-09	i	i
N=c1c(C(=O)NCc2ccc3c(c2)OCO3)cc2c(=O)n3ccccc3nc2n1Cc1cccnc1	?	i	i	4.4e-08	i	i
CC1(C)S[C@@H]2[C@H](NC(=O)COc3ccccc3)C(=O)N2[C@H]1C(=O)O (tested in a mixture with another compound)	1.9e-08M*	i	i	2.9e-08	i	i
Cc1cc(-c2ccccc2C(=O)O)on1	?	i	i	1.8e-08	?	i
O=c1c2ccccc2c(/C=N/n2cnnc2)c(O)n1-c1ccccc1F	1.3e-08M*	i	i	2.8e-09	i	i
CCN1C(=O)/C(=C/N2CCc3ccccc32)SC1=S	2.2e-07M*	i	1.3e-08M*	1.3e-08	i	i
CCOC(=O)c1csc(NC(=O)CSc2nnnn2-c2ccc(OCC)cc2)n1	2.3e-08M*	i	i	1e-09	i	i
CC1(C)S[C@@H]2[C@H](NC(=O)C(N)c3ccccc3)C(=O)N2[C@H]1C(=O)O (some centres undefined)	?	i	i	1e-09	i	i
Cc1c(-n2cc(C(=O)c3ccccc3O)cc(C#N)c2=O)c(=O)n(-c2ccccc2)n1C	3.7e-08M*	i	?	2.3e-08	i	i
CN1CCc2c(sc3c2C(=O)NC(/C=C/c2ccco2)N3)C1 (centres undefined)	1.3e-08M*	i	i	4.3e-08	i	i
O=C1c2ccccc2C(=O)c2c(Nc3cc4c5c(ccc6c7ccc8c9c(cc(Nc%10cccc%11c%10C(=O)c%10ccccc%10C%11=O)c(c3c56)c97)-c3ccccc3C8=O)C(=O)c3ccccc3-4)cccc21	i	i	i	7.9e-09	i	i
O=C(c1cnn2c(C(F)(F)F)cc(-c3ccc4c(c3)OCO4)nc12)N1CCCCC1	i	i	i	3.3e-08	i	i
CCOC(=O)Nc1cc(C)ccc1OC	i	i	i	1.2e-08	?	i
COc1cc(/C=C/C(=O)CC(=O)/C=C/c2ccc(O)c(OC)c2)ccc1O	?	i	i	2.9e-08	i	i
SMILES	Fluorescein fluor	Resorufin fluor	A488 fluor	A647 autofl	TexasRed autofl	Rhodamine fluor
CC(=Nc1ccc(O)cc1)c1sc2ccccc2c1O	1e-07M*	i	?	4.7e-09	?	i
CCN1CC=C2C(C#N)=C(N)C(C#N)(C#N)C(CCc3ccccc3)C2C1 (centres undefined)	1.3e-07M*	i	?	1e-09	i	i
CN1CCN(C(=O)CSc2nc(-c3cccs3)cc(-c3cccs3)c2C#N)CC1	2e-08M*	i	i	2.6e-08	?	i
Cc1ccc(/C=c2\sc3nc(-c4ccco4)nn3c2=O)o1	1.5e-08M*	i	i	1.9e-08	i	i
O=C(O)[C@@H]1CS[C@@]2(CCCN(Cc3ccccc3)C2)N1	i	i	i	1e-09	i	i
C=CCn1c(O)c(CN2CCOCC2)c(C)c(C#N)c1=O	1.3e-08M*	i	i	5.3e-09	?	i
